About 79,000 compounds went through this panel and 15% of them were active in at least one assay; those are over-represented in the sample as a whole. A number with no mark means an inactive call. Activity calls are given as the source filed them. No stated cut-off is given here; in the data, active means growth inhibition above about 70%; inactive means the rest.
Tests used:
[1] = NCI Yeast Anticancer Drug Screen. Data for the rad50 strain (AID 155);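 further: 0% = growth of vehicle-only cultures of the same strain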; conditions: S. cerevisiae rad50 strain growth inhibition, stronger effect = higher value
Outline: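 Inhibition values express reduced yeast growth in compound-treated cultures relative to vehicle-treated controls.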

[2] = NCI Yeast Anticancer Drug Screen. Data for the mec2-1 strain (AID 157); conditions: S. cerevisiae mec2-1 strain, stronger effect = higher value
Outline: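 Mutant yeast (mec2-1) grown with compound; growth inhibition relative to vehicle control reported.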

[3] = NCI Yeast Anticancer Drug Screen. Data for the sgs1 mgt1 strain (AID 161);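 further: 0% = growth of cultures given vehicle only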; conditions: S. cerevisiae sgs1 mgt1 strain, stronger effect = higher value
Outline: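 Yeast cells carrying a defined DNA-repair defect were exposed to test compounds. Growth inhibition was measured relative to vehicle-treated controls.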

[4] = NCI Yeast Anticancer Drug Screen. Data for the cln2 rad14 strain (AID 165);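 further: 0% = growth equal to vehicle treated cultures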; conditions: S. cerevisiae cln2 rad14 strain, stronger effect = higher value
Outline: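 Readout is yeast growth inhibition versus vehicle-treated controls, using a strain with cln2 and rad14 alterations exposed to compound.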

[5] = NCI Yeast Anticancer Drug Screen. Data for the bub3 strain (AID 167); conditions: S. cerevisiae bub3 mutant strain, stronger effect = higher value
Outline: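 Steps: expose the mutant yeast strain to compound; grow alongside vehicle-treated cultures; measure growth; express inhibition against the vehicle cultures.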

[6] = NCI Yeast Anticancer Drug Screen. Data for the mlh1 rad18 strain (AID 175); conditions: S. cerevisiae mlh1 rad18 strain growth inhibition, stronger effect = higher value
Outline: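 Genetically defined yeast (DNA repair-deficient) exposed to compounds; growth inhibition determined relative to vehicle.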

[7] = at 5.0 µM (retest, dose inferred, filed as 0.5)
[8] = at 50.0 µM (retest, dose inferred, filed as 5.0)

Row | Structure (SMILES) | growth inhibition [1, 7] [%] | growth inhibition [1, 8] | growth inhibition ([1]; at 50.0 µM) | growth inhibition [2, 7] [%] | growth inhibition [2, 8] | growth inhibition ([2]; at 50.0 µM) | growth inhibition [3, 7] | growth inhibition [3, 8] | growth inhibition ([3]; at 50.0 µM) | growth inhibition [4, 7] | growth inhibition [4, 8] | growth inhibition ([4]; at 50.0 µM) | growth inhibition [5, 7] | growth inhibition [5, 8] | growth inhibition ([5]; at 50.0 µM) | growth inhibition [6, 7] [%] | growth inhibition [6, 8] | growth inhibition ([6]; at 50.0 µM)
1 | COc1ccc(C(=O)Cc2nc3nnc(NC(=O)Nc4ccc(Cl)cc4)n3nc2CC(=O)c2ccc(OC)cc2)cc1 | 2 | 96% (active) | 93.1% (active) | 7 | 98% (active) | 94.9% (active) | 1% | 98% (active) | 94.8% (active) | -1% | 97% (active) | 93.5% (active) | 7% | 98% (active) | 96.2% (active) | 4 | 97% (active) | 95.1% (active)
2 | CCOC(=O)C[n+]1c(C)cc(-c2ccccc2)cc1C | -2 | 1% | 13.6% | 7 | -15% | 6.3% | -1% | -3% | 12.2% | -1% | 2% | 28.1% | 24% | -4% | 14.2% | 9 | 21% | 7.55%
3 | O=C(OCC1OC(c2nn[nH]n2)C(OC(=O)c2ccccc2)C1OC(=O)c1ccccc1)c1ccccc1 (stereo not given) | 17 | 61% | 19% | 4 | 56% | 30.4% | 19% | 80% (active) | 43.8% | 25% | 70% (active) | 45.9% | 17% | 80% (active) | 66% | 36 | 66% | -33.6%
4 | O=C(NNc1nc(-c2ccccc2)cs1)Nc1ccccc1 | 30 | 54% | 77.2% (active) | 19 | 44% | 90.1% (active) | 99% (active) | 98% (active) | 88.5% (active) | 98% (active) | 97% (active) | 23.6% | 99% (active) | 97% (active) | 83.8% (active) | 48 | 66% | 75.1% (active)
5 | CC(=O)Nc1ccc2c(c1)C(=O)c1cccc(F)c1-2 | 6 | 93% (active) | 90% (active) | -2 | 54% | 25.8% | -4% | 69% | 51.2% | -2% | 38% | 12% | 1% | 17% | 12.2% | 3 | 82% (active) | 45.9%

Reference: PubChem BioAssay (NCI)
